Reference: PubChem BioAssay (Tox21)
“And” between values parts separate entries of the source, which are not always exact repeats. Identical values can stand only once. Results filed as inconclusive are left out. The source made the active and inactive calls. Unless noted, the call rests on the fitted dose curve; in most records, active means well fitted curve in the direction sought with a large enough effect in the repeat runs; inconclusive means weak or mixed curves; inactive means no such curve, though single readings can be large; an effect the other way counts as inactive or inconclusive.

What was measured:
[1] = qHTS assay to identify small molecule agonists of the RXR signaling pathway - cell viability counter screen (AID 1159529);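 further: HEK 293T cells carrying an RXR-alpha UAS beta-lactamase reporter; series mostly up to about 77 µM; nearly all actives have a fitted effect of over 50% in size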
Procedure, shortened: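 Counter screen: CellTiter-Glo luminescence. Cells: RXR-alpha-UAS-bla HEK 293T. Medium: 2% charcoal-stripped FBS. Treatment: 16 h, 37 C. Reagent incubation: 30 min, RT.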

[2] = qHTS assay to identify small molecule antagonists of the retinoid acid receptor (RAR) signaling pathway - cell viability counter screen (AID 1159551); further: nearly all actives have a fitted effect of over 35% in size
Procedure, shortened: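 Cytotoxicity counter screen in C3RL4 cells: 6 h compound exposure with 1 uM retinol (final), viability from cellular ATP by luminescence.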

[3] = qHTS assay to identify small molecule antagonists of the retinoic acid receptor (RAR) signaling pathway (AID 1159552; further: nearly all actives have a fitted effect of over 50% in size)
Procedure, shortened: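 Antagonism of retinol-induced RARE reporter activity was measured in C3RL4 cells. Exposure to compounds and 1 uM final retinol lasted 6 hr at 37 C, with luminescence as endpoint.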

[4] = qHTS assay to identify small molecule agonists of the retinoic acid receptor (RAR) signaling pathway (AID 1159553); further: potency means the concentration at half of the fitted maximal effect
Procedure, shortened: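 Agonist activity was scored in C3RL4 cells bearing a retinoic acid response element luciferase construct. Cells were treated with compounds for 6 hr at 37 C, and luciferase signal was measured as luminescence.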

[5] = qHTS assay to identify small molecule antagonists of the estrogen related receptor (ERR) signaling pathway from Tox21 library - cell viability counter screen (AID 1224834); further: nearly all actives have a fitted effect of over 30% in size
Procedure, shortened: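 Cytotoxicity of test substances is gauged in the same ERR cells used for the antagonist screen, after 17.5 h of compound treatment at 37 C, by CellTiter-Fluor fluorescence measured after 30 min.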

[6] = target: Luciferin 4-monooxygenase (Photinus pyralis) (UniProt P08659); test: qHTS assay to identify small molecule inhibitors of firefly luciferase (AID 1224835); further: series mostly up to about 120 µM; nearly all actives have a fitted effect of over 25% in size
Procedure, shortened: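 Quantitative HTS format; KM concentrations of both substrates. Purified P. pyralis FLuc activity quantified from luminescence images.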

[7] = qHTS assay to identify small molecule agonists of the constitutive androstane receptor (CAR) signaling pathway - cell viability counter screen (AID 1224836); further: series mostly up to about 92 µM; nearly all actives have a fitted effect of over 45% in size
Procedure, shortened: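 Double-stable HepG2 hepatoma cells (hCAR plus CYP2B6-2.2kb) are treated for 23 h at 37 C with test compounds in 15-point concentration series. PK11195 at 0.75 uM final is co-added. Cell viability is quantified by CellTiter-Fluor.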

[8] = qHTS assay to identify small molecule antagonists of the constitutive androstane receptor (CAR) signaling pathway - cell viability counter screen (AID 1224837); further: series mostly up to about 92 µM; nearly all actives have a fitted effect of over 45% in size
Procedure, shortened: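 Multiplexed cytotoxicity read-out for the CAR antagonist screen: double-stable HepG2-CYP2B6-hCAR cells co-treated with 50 nM CITCO (final) and compound over 15 concentrations, incubated 23 hr, then assessed by CellTiter-Fluor fluorescence.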

[9] = target: Nuclear receptor subfamily 1 group I member 3 (Homo sapiens) (UniProt Q14994); test: qHTS assay to identify small molecule antagonists of the constitutive androstane receptor (CAR) signaling pathway (AID 1224838); further: nearly all actives have a fitted effect of over 40% in size
Procedure, shortened: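 Compounds were titrated across 15 concentrations onto HepG2 cells double-stably expressing hCAR and a CYP2B6-2.2kb reporter, together with 50 nM CITCO (final). After 24 h at 37 C, luciferase activity was measured by luminescence.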

[10] = target: Nuclear receptor subfamily 1 group I member 3 (Homo sapiens) (UniProt Q14994); test: qHTS assay to identify small molecule agonists of the constitutive androstane receptor (CAR) signaling pathway (AID 1224839); further: nearly all actives have a fitted effect of over 15% in size; further: potency means the concentration at half of the fitted maximal effect
Procedure, shortened: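 Readout: firefly luciferase luminescence via ONE-Glo. System: HepG2 double-stable for hCAR and CYP2B6-2.2kb. Conditions: 15-point compound titration, PK11195 at 0.75 uM final, 24 h incubation.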

[11] = qHTS assay to identify small molecule antagonists of the estrogen related receptor signaling pathway with the pleiotropic PPARgamma coactivator (PGC) from Tox21 10K library - cell viability counter screen (AID 1224840; active means well fitted cell-killing curve with a large enough effect in the repeat runs, not every such curve was filed as active; further: nearly all actives have a fitted effect of over 40% in size)
Procedure, shortened: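 Step one, plate 2,000 PGC/ERR cells per well; step two, incubate 6 h at 37 C/5% CO2; step three, pin-transfer compounds; step four, incubate 17.5 h; step five, add CellTiter-Fluor and read fluorescence after 30 min.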

[12] = qHTS assay to identify small molecule antagonists of the estrogen related receptor signaling pathway with the pleiotropic PPARgamma coactivator (PGC) from Tox21 10K library (AID 1224841; call rule not given here; further: series mostly up to about 92 µM; actives are mostly falling curves and most rising ones were filed inactive; nearly all actives have a fitted effect of over 50% in size)
Procedure, shortened: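 Antagonism in this quantitative HTS is taken from loss of luciferase signal in PGC/ERR cells. Cells (2,000/well) are treated with compounds in DMSO after a 6 h settling period and read by One-Glo luminescence after 18 h.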

[13] = qHTS assay to identify small molecule agonists of the estrogen related receptor signaling pathway with the pleiotropic PPARgamma coactivator (PGC) from Tox21 10K library (AID 1224842); further: nearly all actives have a fitted effect of over 15% in size
Procedure, shortened: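 PGC/ERR reporter cells (NTP line) were seeded 2,000 per well, rested 6 h at 37 C/5% CO2, then pin-dosed with compounds in DMSO for 18 h at 37 C; luciferase read by One-Glo luminescence after 30 min at room temperature.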

[14] = target: Thyrotropin receptor (Homo sapiens) (UniProt P16473); test: qHTS assay to identify small molecule agonists of the thyroid stimulating hormone receptor (TSHR) signaling pathway (AID 1224843; calls by dose curve; further: nearly all actives have a fitted effect of over 45% in size)
Procedure, shortened: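 TSHR-expressing HEK293 cells (800 per well) were exposed to compounds for 30 min at room temperature. cAMP was then detected by HTRF competition with cAMP-d2 and anti-cAMP cryptate, read after 1 h at room temperature. Fifteen concentrations, triplicate.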

[15] = qHTS assay to identify small molecule antagonists of the estrogen related receptor (ERR) signaling pathway - cell viability counter screen (AID 1224818);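 further: series mostly up to about 46 µM; viability measured after 17.5 h of compound exposure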
Procedure, shortened: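 Cells carrying the ERR pathway reporter were seeded and incubated for 6 hours before compound addition. After a 17.5-hour exposure at 37 C, live-cell protease activity was measured by CellTiter-Fluor fluorescence following 30 minutes of incubation.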

[16] = qHTS assay to identify small molecule antagonists of the estrogen related receptor signaling pathway with the pleiotropic PPARgamma coactivator (PGC) cell viability counter screen (AID 1224822;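 further: series mostly up to about 46 µM; viability read after 17.5 h compound exposure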)
Procedure, shortened: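 Seed PGC/ERR cells (2,000/well); incubate 6 h at 37 C/5% CO2; pin-transfer compounds in DMSO; incubate 17.5 h at 37 C; add CellTiter-Fluor; after 30 min read fluorescence.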

Measured: Potency

Thyrotropin receptor (Homo sapiens), sequence (P16473 whole entry, looked up): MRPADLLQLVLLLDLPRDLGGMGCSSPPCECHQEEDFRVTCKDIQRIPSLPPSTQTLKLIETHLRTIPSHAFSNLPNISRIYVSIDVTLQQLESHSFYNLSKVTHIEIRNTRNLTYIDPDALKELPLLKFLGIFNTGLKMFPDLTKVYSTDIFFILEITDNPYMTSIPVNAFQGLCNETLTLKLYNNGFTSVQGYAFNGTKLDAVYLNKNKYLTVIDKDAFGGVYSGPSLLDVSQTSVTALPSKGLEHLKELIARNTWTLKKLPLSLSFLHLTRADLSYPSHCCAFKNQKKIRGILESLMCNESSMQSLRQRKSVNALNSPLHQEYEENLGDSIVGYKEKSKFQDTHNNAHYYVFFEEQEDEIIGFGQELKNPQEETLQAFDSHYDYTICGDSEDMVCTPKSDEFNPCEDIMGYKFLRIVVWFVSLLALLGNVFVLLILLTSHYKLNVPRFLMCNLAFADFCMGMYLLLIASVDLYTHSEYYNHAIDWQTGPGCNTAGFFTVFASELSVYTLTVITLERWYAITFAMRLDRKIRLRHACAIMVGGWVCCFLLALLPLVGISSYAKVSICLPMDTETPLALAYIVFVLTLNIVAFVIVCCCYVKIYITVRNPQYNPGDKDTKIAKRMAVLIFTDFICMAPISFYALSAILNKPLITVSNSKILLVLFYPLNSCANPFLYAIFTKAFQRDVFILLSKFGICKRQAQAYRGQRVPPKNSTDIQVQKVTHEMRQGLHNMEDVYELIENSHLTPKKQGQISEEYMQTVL
Luciferin 4-monooxygenase (Photinus pyralis), sequence (P08659 whole entry, looked up): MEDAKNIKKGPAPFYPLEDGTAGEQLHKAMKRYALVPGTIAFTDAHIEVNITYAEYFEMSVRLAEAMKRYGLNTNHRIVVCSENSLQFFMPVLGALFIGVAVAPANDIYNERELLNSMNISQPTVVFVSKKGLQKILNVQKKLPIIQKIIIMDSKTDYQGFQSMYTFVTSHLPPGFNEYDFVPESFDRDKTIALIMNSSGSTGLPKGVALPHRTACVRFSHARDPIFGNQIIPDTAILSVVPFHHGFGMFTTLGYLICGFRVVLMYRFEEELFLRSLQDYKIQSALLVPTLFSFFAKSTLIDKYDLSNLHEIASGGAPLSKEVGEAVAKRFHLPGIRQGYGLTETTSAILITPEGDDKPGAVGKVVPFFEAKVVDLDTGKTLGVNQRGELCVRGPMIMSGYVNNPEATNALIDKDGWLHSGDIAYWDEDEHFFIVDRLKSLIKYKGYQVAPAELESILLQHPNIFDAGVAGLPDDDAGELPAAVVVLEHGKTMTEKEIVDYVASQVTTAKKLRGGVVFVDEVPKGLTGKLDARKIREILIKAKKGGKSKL
Nuclear receptor subfamily 1 group I member 3 (Homo sapiens), sequence (Q14994 whole entry, looked up): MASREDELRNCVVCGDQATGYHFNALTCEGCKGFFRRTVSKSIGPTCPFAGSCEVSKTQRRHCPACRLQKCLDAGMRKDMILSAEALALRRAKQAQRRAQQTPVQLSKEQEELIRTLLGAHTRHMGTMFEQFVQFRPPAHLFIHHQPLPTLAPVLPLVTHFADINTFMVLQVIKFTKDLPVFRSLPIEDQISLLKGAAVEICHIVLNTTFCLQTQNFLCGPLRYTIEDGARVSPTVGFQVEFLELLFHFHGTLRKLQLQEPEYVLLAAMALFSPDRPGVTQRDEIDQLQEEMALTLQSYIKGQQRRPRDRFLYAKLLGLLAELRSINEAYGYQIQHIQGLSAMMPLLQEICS

COC(=O)c1cc(C(=O)OC)cc(S(=O)(=O)O)c1
not listed: [15] | [16]
inactive: all other assays above

CCSC(=O)N(CC(C)C)CC(C)C
not listed: [3] | [14] | [15] | [16]
inactive: all other assays above

Cc1sccc1Br
not listed: [15] | [16]
inactive: all other assays above

O=c1cc(CO)occ1O
not listed: [15] | [16]
inactive: all other assays above

NS(=O)(=O)c1cc(C(=O)NN2C[C@H]3[C@H]4CCC(C4)[C@H]3C2)ccc1Cl
not listed: [15] | [16]
inactive: all other assays above

O=C(O)COc1nn(Cc2ccccc2)c2ccccc12
not listed: [15] | [16]
inactive: all other assays above

CC(C)(C)c1ccc(O)c(O)c1
inactive: [1] | [15] | [16] | [7] | [8] | [9]
active: [10] 63.2 µM and 24.3 µM

C[N+](C)(C)CC(O)CC(=O)[O-] (stereo not drawn)
not listed: [3] | [6] | [15] | [16]
inactive: all other assays above

CC(C)NC(=O)NC(C)C
active: [4] 969 nM
not listed: [15] | [16]
inactive: all other assays above

C=C(C)CS(=O)(=O)O
not listed: [4] | [15] | [16]
inactive: all other assays above
